About 930 (0.42%) of roughly 220,000 compounds were called active. Rule as the data show it: active = inhibition above about 50%; inactive = the rest. Shown is part of a subset that was picked to be rich in actives.
Target: Glycoprotein 42 (Epstein-Barr virus (strain AG876)) (UniProt Q1HVG2)
Assay: EBV glycoprotein 42 binding blockers – biochemical, uHTS, fluorescence polarization, primary screen (AID 1085)
Conditions: Fluorescence polarization binding assay, mP read-out; hits give high values; tested at 21.74 µM

Chain of Glycoprotein 42 (Epstein-Barr virus (strain AG876)) (Q1HVG2 whole entry, looked up): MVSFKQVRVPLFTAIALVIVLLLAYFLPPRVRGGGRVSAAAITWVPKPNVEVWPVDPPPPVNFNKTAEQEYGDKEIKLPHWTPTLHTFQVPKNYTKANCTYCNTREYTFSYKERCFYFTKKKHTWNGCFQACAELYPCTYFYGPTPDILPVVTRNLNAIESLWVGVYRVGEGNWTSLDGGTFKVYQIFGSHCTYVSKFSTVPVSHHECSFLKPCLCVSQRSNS

Structure (SMILES) | inhibition
Cc1ccc(S(=O)(=O)C(C#N)c2nc3ccccc3nc2N2CCCC2)cc1C (centres undefined) | 69.2% (active)
Cc1nn(-c2cc(Cl)ccc2N)c(=O)c2ccccc12 | -22.9% (inactive)
O=C(O)COc1ccc(-c2nccc(-c3cccs3)n2)cc1 | 50.4% (active)
CC(=O)Nc1ccc(NS(=O)(=O)c2cc(C)sc2C)cc1 | 15.2% (inactive)
Oc1[nH]c2ccc(Br)cc2c1N=Nc1nn[nH]n1 | -11.8% (inactive)
COc1ccc(N2CCN(C(=O)/C(C#N)=C/c3ccccc3)CC2)cc1 | -19% (inactive)
CCOC(=O)c1cc2n(c1N)-c1ccccc1C2=O | 157% (active)
O=C(C1=C(O)C(=O)N(c2ncccn2)C1c1cccs1)c1ccco1 (centres undefined) | 65.7% (active)
CC(C)(C)c1ccc(/C=C/C(=O)Nc2ncccn2)cc1 | -8.99% (inactive)
COc1cc(/C=N\Nc2nc(-c3cccs3)c(NC(C)=O)s2)ccc1O | -5.81% (inactive)
COc1ccc([N+](=O)[O-])cc1NC(=O)c1ccc(N(Cc2ccccc2C)S(C)(=O)=O)cc1 | -6.7% (inactive)
O=c1cc(CO)oc(C(Nc2cccc([N+](=O)[O-])c2)c2ccccn2)c1O (centres undefined) | -4.92% (inactive)
CSc1ccccc1NC(=O)CN(C)CC(=O)Nc1cccc(Br)c1 | -0.02% (inactive)
Cn1cc(CN2CCCC(CO)C2)c(-c2ccc(Oc3ccccc3)cc2)n1 (centres undefined) | -12.6% (inactive)
CCOC(=O)c1sc(NC(=O)CSc2nc(C)cc(C(F)(F)F)n2)c(C#N)c1C | -17.3% (inactive)
c1ccc(-c2oc3ncnc(N4CCOCC4)c3c2-c2ccccc2)cc1 | 0.89% (inactive)
O=C(Nc1cccnc1)c1ccc(Cl)c([N+](=O)[O-])c1 | -3.95% (inactive)
CCOC(=O)c1ccc[n+](CC(=O)Nc2ccccc2OC(F)F)c1 | -15.4% (inactive)
CCN(CC)c1ccc2c(Nc3ccccc3)c(C=O)c(=O)oc2c1 | -27.9% (inactive)
CCCCCC(=O)Nc1ccc(C(=O)N/N=C/c2ccc([N+](=O)[O-])cc2)cc1 | -19.6% (inactive)
CCO[C@H]1OC(C(=O)N2CCCCCCC2)=C[C@@H](c2ccc(C(F)(F)F)cc2)[C@@H]1CCCO | 116% (active)
CCOC(=O)C1=C(c2ccccc2)N=C2SCC(=O)N2C1c1ccc(O)c(OC)c1 (centres undefined) | -7.62% (inactive)
Cc1cc(N2CCN(S(=O)(=O)c3ccc(C)c(C)c3)CC2)c2ccccc2n1 | 12.3% (inactive)
O=S(=O)(Cc1cc(Sc2ccccc2)nc(-c2ccccc2)n1)c1ccccc1 | 3.74% (inactive)

Structure (SMILES) | inhibition
COC(=O)Cc1nc2ccccc2[nH]1 | -12.7% (inactive)
COc1ccc2nc(N3CCCC(O)C3)c(C#N)cc2c1 (centres undefined) | 46.9% (inactive)
CN1CCc2nc(SC(C(=O)O)c3ccccc3)c(C#N)c(-c3cccs3)c2C1 (centres undefined) | 6.93% (inactive)
Cc1ccc(C(=O)COC(=O)CCCC(=O)NC2CCCCC2)cc1[N+](=O)[O-] | 4.86% (inactive)
COc1ccc(-c2ccc(CNCCCN3CCOCC3)o2)cc1Cl | -7.89% (inactive)
CCOC(=O)N/N=C1\CC(C)S(=O)(=O)c2ccc(Cl)cc21 (centres undefined) | 0.18% (inactive)
Cc1cccc(NC(=O)c2sc3nc4c(c(-c5ccco5)c3c2N)CCC4)c1 | -22.7% (inactive)
COc1ccccc1NC(=O)C[n+]1ccccc1 | -3.15% (inactive)
O=C(Cc1ccc(Br)cc1)N1CCN(c2ccccn2)CC1 | 4.9% (inactive)
CSc1cc(C)[nH]c(=O)n1 | 6.61% (inactive)
CN(C)c1ccc(Nc2c3c4c(cccc4n(C)c2=O)C(=O)c2ccccc2-3)cc1 | 51.7% (active)
O=C(COC(=O)/C=C/c1ccc(S(=O)(=O)N2CCCCCC2)cc1)NCc1ccccc1Cl | -7.1% (inactive)
O=C(/C=C/Nc1ccc(S(=O)(=O)Nc2cnc3ccccc3n2)cc1)c1cccnc1 | 0.92% (inactive)
CC1=CC(=C(C#N)c2nc3ccccc3s2)C=C(C)N1c1ccc(F)cc1F | 176% (active)
CC(=O)Nc1cccc(Oc2cc(C#N)c(C#N)cc2N2CCOCC2)c1 | -5.04% (inactive)
COC(=O)c1sccc1NN1C(=O)c2ccccc2C1=O | -6.24% (inactive)
CCOC(=O)c1c(NC(=O)CNC2CCCc3ccccc32)sc(C(N)=O)c1C (centres undefined) | -9.07% (inactive)
Cc1cnc(C(=O)OCC(=O)NCCCc2ccccc2)cn1 | -8.79% (inactive)
O=C1c2ccccc2-c2ncnc3c(N4CCOCC4)cc(N4CCOCC4)c1c23 | 51.8% (active)
COc1ccc(N(CCC#N)S(=O)(=O)c2ccc(Cl)cc2)cc1 | -7.41% (inactive)
CCOc1ccc2nc(NCCNS(=O)(=O)c3ccccc3)c(C#N)cc2c1 | -8.9% (inactive)
Cc1oc2c(c1C(=O)N1CCOCC1)C(=O)c1ccccc1C2=O | -10.1% (inactive)
COC(=O)CCCC1=CC2=CC(=O)C(C)(OC(=O)c3cccs3)C(=O)C2=CN1CC1CC1 (centres undefined) | 0.53% (inactive)
O=C(N/N=C/c1ccc([N+](=O)[O-])cc1)c1c[nH]c2ccccc12 | -12.7% (inactive)

Structure (SMILES) | inhibition
Cc1cccc(OCCNC(=S)NC(=O)c2cccnc2)c1 | -11% (inactive)
CCOc1cc(/C=C(\C#N)c2nc(-c3cccs3)c(NC(C)=O)s2)ccc1O | 93.2% (active)
CCN(CC)C(=O)Oc1ccc(Br)cc1C(=O)Nc1ccc(F)c(Cl)c1 | -10.6% (inactive)
CCOC(=O)/C(C#N)=C/c1ccc(N2CCCCC2)cc1 | -25.7% (inactive)
O=C(N/N=C/c1ccc(OCc2ccccc2)cc1)c1ccc(O)cc1 | -4.07% (inactive)
Cc1cc(-c2nc(C)c(-c3nnc(SCC(=O)Nc4ccccc4)n3C)s2)no1 | -5.93% (inactive)
FC(F)(F)Oc1ccc(-c2cn3cccnc3n2)cc1 | -6.62% (inactive)
CCOC(=O)c1sc(=S)n(-c2cccc(OC)c2)c1N | -17.2% (inactive)
CCN(c1ccc(NC(=O)COC(=O)CCc2nc3ccccc3n2-c2ccccc2)cc1)C(C)C | -13% (inactive)
CN1CCN(CCCCOc2ccccc2-c2ccccc2)CC1 | -24.1% (inactive)
CC(=O)c1ccccc1NC(=O)CC1(CC(=O)O)CCCCC1 | -14.7% (inactive)
O=S(=O)(c1cccc(C(F)(F)F)c1)N1CCN(c2cnccn2)CC1 | -12.8% (inactive)
CCOC(=O)C1=C(N)N(c2ccc(C)cc2)C2=C(C(=O)CCC2)C1c1cccs1 (centres undefined) | -16.1% (inactive)
O=C1c2cccc3c([N+](=O)[O-])ccc(c23)C(=O)N1CC1CCCO1 (centres undefined) | 64.2% (active)
CN(CCN1CCOCC1)Cc1nc(-c2ccc3c(c2)OCO3)no1 | -2.97% (inactive)
CCN(CC)c1ccc2cc(C(=O)O)c(=O)oc2c1 | -20.2% (inactive)
COc1cc(C(F)(F)F)nc2c(Br)c(C(C)(C)C)nn12 | -5.73% (inactive)
O=C(Nc1ccnc(-c2ccncc2)n1)c1cccs1 | -5.75% (inactive)
C=CCNc1cnn(-c2ccc(C)cc2)c(=O)c1Cl | 15.2% (inactive)
COc1cccc(N(CC(=O)NCCSc2ccccn2)S(C)(=O)=O)c1 | -23.3% (inactive)
CC(C)OC(=O)CN1C(=O)C(=O)c2ccccc21 | -5.73% (inactive)
COc1cc(C(CCN2CCN(c3ccccc3)CC2)c2c(OC)cc(OC)c3ccc(=O)oc23)cc(OC)c1OC (centres undefined) | -16.3% (inactive)
CCN1CC=C2C(C#N)=C(N)C(C#N)(C#N)[C@H](c3ccoc3)[C@H]2C1 | 56.6% (active)
NC(=O)c1sc2nc3c(c(-c4ccccc4)c2c1N)CCC3 | 68.4% (active)

Structure (SMILES) | inhibition
Cc1c(C(=O)Nc2cccc(Cl)c2)cn2c(nc3ccccc32)c1C#N | -23.4% (inactive)
Cc1c(-c2cccc(Cl)c2)nc2ccccc2c1C(=O)OCC(=O)N(C)C1CCS(=O)(=O)C1 (centres undefined) | 27.8% (inactive)
CC1CCCN(S(=O)(=O)c2ccc(N(C(=O)c3cnccn3)C(C(=O)NC3CCCCC3)c3cccs3)cc2)C1 (centres undefined) | -17.8% (inactive)
COc1ccc(C2=CC(c3cccc(OC)c3)n3nnnc3N2)cc1 (centres undefined) | -13.3% (inactive)
C/C(CC(=O)N1CCN(C=O)CC1)=N\NC(=O)c1ccc(Br)cc1 | 8.36% (inactive)
COc1cc(/C=C(\C#N)c2nc3c(s2)CC(C)CC3)ccc1O (centres undefined) | -29.5% (inactive)
CCOc1cccc(=O)c2c(C)n(CC3CCCO3)c(C)c12 (centres undefined) | 14.8% (inactive)
COc1ccc(NC(=O)Cn2c(=O)n(Cc3ccco3)c(=O)c3ccccc32)cc1 | -3.89% (inactive)
CCN(CC)S(=O)(=O)c1ccc(N2CCOCC2)c(NC(=O)C2COc3ccccc3O2)c1 (centres undefined) | -2.58% (inactive)
O=C(Nc1nnc(Cc2ccc(Cl)cc2)s1)c1ccncc1 | 0.5% (inactive)
O=C(Oc1c(-c2ccco2)oc2ccccc2c1=O)c1cccnc1 | -4.14% (inactive)
C/C(=N/NC(=O)CN1CCN(S(=O)(=O)c2ccc(Br)cc2)CC1)c1ccncc1 | -10.4% (inactive)
N#Cc1cccc(Nc2c3c(nc4ccccc24)CCCC3)c1 | 5.27% (inactive)
CC[N+]1(CC)CC2=Cc3ccccc3CC2C1 (centres undefined) | -0.55% (inactive)
CSCC[C@H](NC(=O)NC1CCCC1)C(=O)O | -16.3% (inactive)
COc1ccc(-c2nc(CS(=O)CC(=O)NCc3ccccn3)c(C)o2)cc1 (centres undefined) | 117% (active)
CSc1cc(C)n(-c2ccccc2C)c(=S)c1C(C)=O | -23.5% (inactive)
Cc1no[n+]([O-])c1COc1ccccc1/C=C1\NC(=S)NC1=O | -22.4% (inactive)
Cc1occc1C(=O)N1CCCc2ccccc21 | -1.51% (inactive)
O=C(N/N=C/c1ccc(Cl)cc1)c1nc2ccc([N+](=O)[O-])cc2c(=O)[nH]1 | 78.6% (active)
CN(C(=O)COC(=O)c1cc(-c2ccco2)nc2ccccc12)C1CCS(=O)(=O)C1 (centres undefined) | 95.4% (active)
COc1cc(N2C(=O)CC3(CCCC3)CC2=O)cc(OC)c1OC | -4.54% (inactive)

— PubChem BioAssay AID1085 (Emory University Molecular Libraries Screening Center, 2008)
